# Experimental data from ChEMBL document CHEMBL3433997, “St. Jude Leishmania screening dataset” (2016).
# Columns and labels:
# Assay type in all cases: functional
# [1] = target: Solute carrier family 2, facilitated glucose transporter member 1 (Homo sapiens) (UniProt P11166); assay: ST_JUDE_LEISH: Cytotoxicity at 2uM final concentration against transgenic Leishmania Mexicana promastigotes LmGLUT1 that are glucose transport deficient and complemented with the human glucose transporter GLUT1. Activity is measured by DNA content using SYBR green in vitro
# Sequence of Solute carrier family 2, facilitated glucose transporter member 1 (Homo sapiens) (P11166 whole entry): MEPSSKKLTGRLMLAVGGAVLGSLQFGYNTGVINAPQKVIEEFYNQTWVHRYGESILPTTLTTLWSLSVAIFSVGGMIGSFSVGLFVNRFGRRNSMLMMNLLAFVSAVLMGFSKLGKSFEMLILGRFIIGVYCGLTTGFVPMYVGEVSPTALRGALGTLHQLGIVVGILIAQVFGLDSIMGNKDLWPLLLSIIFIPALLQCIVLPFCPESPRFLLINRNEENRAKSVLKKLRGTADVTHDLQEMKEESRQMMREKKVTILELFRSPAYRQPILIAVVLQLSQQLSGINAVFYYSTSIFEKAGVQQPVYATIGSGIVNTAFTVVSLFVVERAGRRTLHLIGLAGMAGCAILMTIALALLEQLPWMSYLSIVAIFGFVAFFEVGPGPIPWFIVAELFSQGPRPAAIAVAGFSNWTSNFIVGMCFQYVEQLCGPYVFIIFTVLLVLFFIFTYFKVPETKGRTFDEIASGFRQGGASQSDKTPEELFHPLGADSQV
# [2] = target: Hexose transporter 1 (Plasmodium falciparum) (UniProt O97467); assay: ST_JUDE_LEISH: Cytotoxicity at 2uM final concentration against transgenic Leishmania Mexicana promastigotes LmPfHT that are glucose transport deficient and complemented with the Plasmodium falciparum hexose transporter. Activity is measured by DNA content using SYBR green in vitro
# [3] = target: Glucose transporter (Leishmania mexicana) (UniProt O61059); assay: ST_JUDE_LEISH: Cytotoxicity at 2uM final concentration against transgenic Leishmania Mexicana promastigotes LmGT2 that are glucose transport deficient and complemented with the L. Mexicana glucose transporter 2. Activity is measured by DNA content using SYBR green in vitro
SMILES,inhibition [1] [%],inhibition [2] [%],inhibition [3] [%]
Nc1cc(-c2ccc3c(N)nccc3c2)ccc1Cl,4.64,2.75,1.32
COc1cc2nc(Nc3ccc(N4CCOCC4)cc3)nc(N)c2cc1OC,0.99,2.3,-0.6
COc1cc2c(cc1CCNCCCCNCCc1cc3c(cc1OC)CCCC3)CCCC2,99.4,98.4,106
CCc1c[nH]c2c(N3CCCC3=O)cc(C(=O)N[C@@H](Cc3ccccc3)[C@H](O)CNC3CCCCC3)cc12,7.8,6.05,9.77
CN(C)CCN(C)Cc1cccc(-c2ccc3c(Nc4ccc(F)cc4Cl)ccnc3c2)c1,1.88,4.55,12.7
O=c1ccccn1CCCC1CCCCN1 (centres undefined),12.2,12.2,13.5
CCCC(=O)c1cnc2cc(O)ccc2c1Nc1ccccc1C,6.19,6.97,0.57
COc1ccc(C2N=C(N)N=C(N)N2c2ccc(Cl)cc2)cc1OC (centres undefined),2.61,2.52,2.93
Cc1cccc2nc(-c3cccc(-c4ccc(CNCCc5ccncc5)cc4)c3)[nH]c12,0.46,-0.37,-0.84
Cc1cc(NCCCCCCCCNc2cc(C)nc3ccccc23)c2ccccc2n1,-0.97,1.84,0.69
O=C(/C=C/c1ccc(Cl)c(Cl)c1)NCCCCCN1CCC(NC(=O)Nc2ccc(Br)cc2)CC1,-0.66,-0.06,-0.46
Cc1ccc(C(NC(=O)C2CCCCC2)c2ccc3cccnc3c2O)cc1 (centres undefined),0.75,1.7,0.54
COc1ccc(NC(=O)[C@H](CC(C)C)Nc2cc(C)nc(NCCc3cccs3)n2)cc1,-2.08,1.29,-1.58
C=CCOC(=O)N1CCC(CNCc2cccc(-c3cccc(-c4nc5cccc(C)c5[nH]4)c3)c2)C1 (centres undefined),3.47,1.88,7.29
O=[N+]([O-])c1cc(/C=N/Nc2nc3ccccc3[nH]2)ccc1O,8.03,8.49,4.27
Cc1[nH]c(C)c(-c2ccc(-c3ccc(OC(F)(F)F)cc3)nc2)c(=O)c1Cl,-0.94,-0.29,0.22
Cc1[nH]c(C)c(-c2ccc(Oc3ccccc3)cc2)c(=O)c1Br,1.44,1.17,-0.53

SMILES,inhibition [1] [%],inhibition [2] [%],inhibition [3] [%]
COc1ccc(NC(=O)c2ccc3cc4ccccc4cc3c2)cc1N1CCN(C)CC1,0.49,-0.55,0.74
COC(=O)c1c(C#N)c(OC)cc(O)c1CSC[C@@H](CN1CCCCC1)Nc1nc(-c2ccc([N+](=O)[O-])cc2)cs1,-0.16,-0.29,0.57
CCCCCCNC(=O)c1nn(CCN2CCC(N3CCCC3)CC2)cc1-c1ccc(Cl)c(Cl)c1,0.97,1.84,1.8
CCCCCC(C)N/C(=N/c1cccc(Cl)c1Cl)Nc1ccc(C#N)cc1O (centres undefined),5.91,4.59,2.7
CC(C)CN1C(=O)c2ccccc2C(C(=O)Nc2cccc(C#N)c2)C1c1cccs1 (centres undefined),-0.23,-1.39,-1
CC(C)Cc1nc2nc(N)nc(N)c2cc1C(C)C,1.84,4.17,1.5
CN(C)CCOc1cc(NC(=O)Nc2cccc([N+](=O)[O-])c2)ccc1I,13,14.6,15.7
CCc1nn2c(Nc3ccncc3)cc(C)nc2c1-c1ccccc1,3.36,3.33,1.85
c1cc(-c2ccc(CNCCCn3ccnc3)cc2)cc(-c2nc3ccccc3[nH]2)c1,2.87,2.53,0.93
O=c1ccc2ccc(F)c3c2n1CC3CN1CCC(NCc2ccc(-c3cccc(Cl)c3)nc2)CC1 (centres undefined),26.2,21.3,14.9
CC(=O)Nc1ccc(CN2CCC(NC(=O)c3ccc(-c4ccc(N(C)C)cc4)s3)CC2)cc1,2.06,1.82,2.63
CC(CNC(=O)c1cc2c(Cl)cc(Cl)cc2[nH]1)CNc1cc(=O)c2ccccc2[nH]1 (centres undefined),-0.17,1.37,2.08
O=C(Cc1c[nH]cn1)Nc1cccc(-c2ccc(-c3nc4cc(C(F)(F)F)ccc4[nH]3)s2)c1,-5.22,-3.59,-0.81
CCN1CCC(N(Cc2ccc(-c3ccc(C(F)(F)F)cc3)cc2)C(=O)Cn2c(CCc3cccc(F)c3F)cc(=O)c3ccc(OCc4ccccc4)cc32)CC1,3.79,3.24,3.52
O=C(Cn1c(CCc2cccc(F)c2F)cc(=O)c2ccccc21)N(Cc1ccc(-c2ccc(C(F)(F)F)cc2)cc1)C1CCN(CCN2CCOCC2)CC1,1.92,1.75,1.28
CC(Cc1ccc(NC(=O)c2ccc(CNCCc3ccccc3)cc2)cc1)NCCc1cccc(Cl)c1 (centres undefined),68.9,36,4.52
